Inconclusive results are not listed. Activity calls are given as the source filed them. Unless noted, calls come from the whole dose curve; as a rule, active = well fitted curve in the direction sought with a large enough effect in the repeat runs; inconclusive = weak or mixed curves; inactive = no such curve, though single readings can be large; an effect the other way counts as inactive or inconclusive.
What was measured:
[1] = qHTS assay to identify small molecule agonists of the vitamin D receptor (VDR) signaling pathway - cell viability counter screen (AID 743224); note: series mostly up to about 63 µM; nearly all actives have a fitted effect of over 50% in size
How it was run: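 Plated VDR-bla cells (4 h, 37C) received compound, incubated 16 h, then LiveBLAzer substrate 2 h RT; CellTiter-Glo added afterwards, luminescence read at 30 min.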

[2] = qHTS assay to identify small molecule antagonists of the vitamin D receptor (VDR) signaling pathway - cell viability counter screen (AID 743225); note: nearly all actives have a fitted effect of over 50% in size
How it was run: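 Luminescent cell viability (CellTiter-Glo) in VDR-bla HEK 293T cells after 16 h compound exposure at 37C in the presence of 3 nM final 1-alpha,25-dihydroxy vitamin D3.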

[3] = qHTS assay to identify small molecule agonists of the NFkB signaling pathway (AID 1159509; active = well fitted curve in the direction sought with a large enough effect in the signal ratio in the repeat runs, not every such curve was filed as active; the % refers to the signal ratio; note: series mostly up to about 61 µM)
How it was run: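 NFkB-bla ME-180 cells carry a beta-lactamase reporter under an NF-kB response element. They were plated overnight, then exposed to compounds for 5 h at 37 C. Read-out is LiveBLAzer FRET after 1.5 hr at room temperature (405 nm excitation; 460/530 nm emission).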

[4] = qHTS assay to identify small molecule agonists of the NFkB signaling pathway - cell viability counter screen (AID 1159515; calls by dose curve; note: series mostly up to about 61 µM; nearly all actives have a fitted effect of over 55% in size)
How it was run: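 Using the same wells as the NFkB reporter read, ME-180 NFkB-bla cells given compounds for 5 hr were assessed for viability via CellTiter-Glo, with luminescence taken after a 30 min room-temperature incubation.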

[5] = qHTS assay to identify small molecule agonists of the endoplasmic reticulum stress response signaling pathway - cell viability counter screen (AID 1159517; calls by dose curve; note: nearly all actives have a fitted effect of over 50% in size; note: potency is the fitted concentration of half-maximal effect)
How it was run: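 CellTiter-Glo was added to wells already read for beta-lactamase FRET, and luminescence was recorded 30 min later. Cells: ESRE-bla HeLa, 1,500 per well, compound exposure 5 hr at 37 C.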

[6] = qHTS assay to identify small molecule antagonists of the retinoid-related orphan receptor gamma (ROR-gamma) signaling pathway - cell viability counter screen (AID 1159520); note: nearly all actives have a fitted effect of over 50% in size
How it was run: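 Tet-on ROR gamma CHO cells (1,000/well) were plated 4 hr, given compounds in DMSO for 2 hr at 37 C, then induced with 1 uM final doxycycline for 16 hr. Viability was read as ATP by CellTiter-Glo luminescence after 30 min.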

[7] = molecular target: Nuclear receptor ROR-gamma (Homo sapiens) (UniProt P51449); assay: qHTS assay to identify small molecule antagonists of the retinoid-related orphan receptor gamma (ROR-gamma) signaling pathway (AID 1159521; note: nearly all actives have a fitted effect of over 50% in size; note: potency is the fitted concentration of half-maximal effect)
How it was run: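 CHO cells expressing RORγ under a TET-on promoter, luciferase under RORE control. Dox 1 uM final, 16 h; compounds added 2 h prior. Luminescence decrease measured.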

[8] = qHTS assay to identify small molecule agonists of the AP-1 signaling pathway - cell viability counter screen (AID 1159525; calls by dose curve; note: nearly all actives have a fitted effect of over 55% in size)
How it was run: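 ME-180 AP-1-bla, 2500 cells/well, Opti-MEM + 0.5% dialyzed FBS; overnight 37 °C; cpd 15-pt titration, 5 h 37 °C; CellTiter-Glo 30 min RT; luminescence read; normalised to TOAB and DMSO controls.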

[9] = qHTS assay to identify small molecule agonists of the AP-1 signaling pathway (AID 1159526; calls by dose curve)
[10] = molecular target: Retinoic acid receptor RXR-alpha (Homo sapiens) (UniProt P19793); assay: qHTS assay to identify small molecule agonists of the RXR signaling pathway (AID 1159527; calls by dose curve; note: nearly all actives have a fitted effect of over 35% in size; note: potency is the fitted concentration of half-maximal effect)
How it was run: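 Beta-lactamase reporter assay, agonist format. Engineered HEK 293T line, charcoal-stripped FBS at 2%, overnight (16 hr) exposure, fluorescence at 460 and 530 nm after 405 nm excitation.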

[11] = qHTS assay to identify small molecule agonists of the RXR signaling pathway - cell viability counter screen (AID 1159529); note: nearly all actives have a fitted effect of over 50% in size; note: potency is the fitted concentration of half-maximal effect
How it was run: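 Same-well viability check after the LiveBLAzer FRET read: CellTiter-Glo added, luminescence measured after 30 min at room temperature. Reporter HEK 293T cells had been treated with compounds for 16 hr following a 5 hr preincubation.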

[12] = qHTS assay to identify small molecule antagonists of the retinoid acid receptor (RAR) signaling pathway - cell viability counter screen (AID 1159551); note: nearly all actives have a fitted effect of over 35% in size
How it was run: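 Retinol-stimulated (1 uM final) C3RL4 cells, compound 6 h, 37 C; readout CellTiter-Glo luminescence (ATP) after 30 min RT incubation.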

[13] = qHTS assay to identify small molecule antagonists of the retinoic acid receptor (RAR) signaling pathway (AID 1159552; note: nearly all actives have a fitted effect of over 50% in size)
How it was run: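 Readout: luciferase luminescence, 30 min post-reagent at RT. Setup: C3RL4 RARE reporter cells, compounds plus retinol 1 uM final, 6 hr incubation at 37 C and 5% CO2.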

[14] = qHTS assay to identify small molecule antagonists of the estrogen related receptor (ERR) signaling pathway - cell viability counter screen (AID 1224818);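 note: series mostly up to about 46 µM; viability measured after 17.5 h of compound exposure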
How it was run: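 After a 6 h pre-incubation, ERR cells were dosed by pin tool with compounds, positive/negative controls or DMSO alone. Following 17.5 h at 37 C and 30 min with CellTiter-Fluor, fluorescence was recorded.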

[15] = qHTS assay to identify small molecule antagonists of the estrogen related receptor (ERR) signaling pathway (AID 1224819)
How it was run: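 Luminescence readout (One-Glo, 30 min, RT) of ERR cell line after 18 h compound exposure at 37 C; cells seeded 2,000/well, pre-incubated 6 h, compounds pinned from DMSO stocks.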

[16] = qHTS assay to identify small molecule agonists of the estrogen related receptor (ERR) signaling pathway (AID 1224820)
How it was run: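 ERR reporter cell line (from NTP), 2,000 cells/well, incubated 6 h before compound addition, then 18 h at 37 C. Luminescence measured 30 min after One-Glo reagent at room temperature.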

[17] = qHTS assay to identify small molecule antagonists of the estrogen related receptor signaling pathway with the pleiotropic PPARgamma coactivator (PGC) cell viability counter screen (AID 1224822;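 note: series mostly up to about 46 µM; viability read after 17.5 h compound exposure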)
How it was run: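 PGC/ERR cells were plated at 2,000 per well and allowed 6 h to settle before compound addition. Following 17.5 h at 37 C, CellTiter-Fluor reagent was added and fluorescence was read 30 min later.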

[18] = qHTS assay to identify small molecule agonists of the retinoic acid receptor (RAR) signaling pathway (AID 1159553)
How it was run: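 Reporter readout comes from luciferase under RARE control in C3RL4 cells; compound exposure lasts 6 hr at 37 C in 5% CO2, and luminescence is recorded following a 30 min room-temperature incubation with reagent.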

[19] = qHTS assay to identify small molecule agonists of the endoplasmic reticulum stress response signaling pathway (AID 1159516; active = well fitted activation curve with a large enough effect in the signal ratio in the repeat runs, not every such curve was filed as active; the % refers to the signal ratio)
How it was run: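 An ESRE-bla HeLa cell assay: compounds were pin-transferred from DMSO onto overnight-plated cells and left 5 hr at 37 C. Substrate was then loaded for 2 hr at room temperature before reading fluorescence at 460 nm and 530 nm.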

[20] = qHTS assay to identify small molecule agonists of the estrogen related receptor signaling pathway with the pleiotropic PPARgamma coactivator (PGC) (AID 1224823)
How it was run: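 PGC/ERR reporter cells seeded 6 h, then exposed to compounds (23 nL in DMSO) for 18 h at 37 C. One-Glo luciferase luminescence read after 30 min at room temperature.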

Measured: Potency

Sequence of Retinoic acid receptor RXR-alpha (Homo sapiens) (P19793 whole entry, looked up): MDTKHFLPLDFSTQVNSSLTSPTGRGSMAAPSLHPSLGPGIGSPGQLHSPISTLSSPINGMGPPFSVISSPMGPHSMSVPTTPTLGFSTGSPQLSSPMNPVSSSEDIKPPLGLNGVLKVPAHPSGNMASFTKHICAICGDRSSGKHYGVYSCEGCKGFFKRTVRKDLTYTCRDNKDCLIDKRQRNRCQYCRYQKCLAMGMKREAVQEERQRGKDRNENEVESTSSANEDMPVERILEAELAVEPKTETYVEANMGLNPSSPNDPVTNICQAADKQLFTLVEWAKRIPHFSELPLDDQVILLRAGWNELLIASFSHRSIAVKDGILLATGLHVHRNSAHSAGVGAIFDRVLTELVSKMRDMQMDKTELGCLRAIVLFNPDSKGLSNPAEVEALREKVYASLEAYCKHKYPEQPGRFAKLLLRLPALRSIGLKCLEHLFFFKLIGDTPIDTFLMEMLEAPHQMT

COC(N)=O
not listed: [14] | [15] | [16] | [17] | [18] | [19] | [20]
inactive: all other assays above

CC(C)N(CCC(C(N)=O)(c1ccccc1)c1ccccn1)C(C)C (stereo not drawn)
not listed: [10] | [18] | [19] | [20]
inactive: all other assays above

N#Cc1ccc(Cl)cc1
not listed: [6] | [14] | [15] | [16] | [17] | [18] | [19] | [20]
inactive: all other assays above

O=S(=O)(Cl)c1ccccc1
not listed: [7] | [14] | [15] | [16] | [17] | [19] | [20]
inactive: all other assays above

CCCCN(N=O)C(=N)N[N+](=O)[O-]
inactive: [1] | [2] | [3] | [4] | [5] | [7] | [8] | [10] | [12] | [18]

Clc1cc(C(Cl)(Cl)Cl)cnc1Cl
active: [5] 11 µM
not listed: [8] | [14] | [15] | [16] | [17] | [18] | [19] | [20]
inactive: all other assays above

O=C(O)C(F)(F)C(F)(F)C(F)(F)C(F)(F)C(F)(F)C(F)(F)C(F)(F)C(F)(F)C(F)(F)C(F)(F)F
active: [10] 11.6 µM
not listed: [11] | [14] | [15] | [16] | [17] | [19] | [20]
inactive: all other assays above

CC(C)(C)c1cc([N+](=O)[O-])cc([N+](=O)[O-])c1O
active: [7] 6.09 µM
inactive: [3] | [4] | [5] | [8] | [11] | [12]

O=C(O)COc1ccc(Cl)cc1
inactive: [1] | [2] | [3] | [4] | [19] | [8] | [9] | [11] | [12] | [13] | [18]

O=C(C(Cl)(Cl)Cl)C(Cl)(Cl)Cl
not listed: [6] | [14] | [15] | [16] | [17] | [18] | [19] | [20]
inactive: all other assays above

CC(O)(CS(=O)(=O)c1ccc(F)cc1)C(=O)Nc1ccc(C#N)c(C(F)(F)F)c1 (stereo not drawn)
active: [7] 25.2 µM | [11] 22.7 µM
not listed: [2] | [10] | [15] | [19]
inactive: all other assays above

CN1C(=O)NC(=O)C(C)(C2=CCCCC2)C1=O (stereo not drawn)
not listed: [14] | [15] | [16] | [17] | [19] | [20]
inactive: all other assays above

[O-][Cl+]O
not listed: [10] | [14] | [15] | [16] | [17] | [19] | [20]
inactive: all other assays above

Cc1ccccc1CCl
not listed: [8] | [14] | [15] | [16] | [17] | [19] | [20]
inactive: all other assays above

Cl/C=C\C[N+]12CN3CN(CN(C3)C1)C2
inactive: [1] | [2] | [3] | [4] | [5] | [7] | [9] | [10] | [11] | [12]

CCCN(CCCl)c1c([N+](=O)[O-])cc(C(F)(F)F)cc1[N+](=O)[O-]
inactive: [2] | [3] | [4] | [5] | [7] | [11] | [12] | [18]

ClC=C(Cl)Cl
not listed: [13] | [14] | [15] | [16] | [17] | [18] | [19] | [20]
inactive: all other assays above

CC1(C)[C@H](C=C(Cl)Cl)[C@@H]1C(=O)O[C@@H](C#N)c1cccc(Oc2ccccc2)c1
inactive: [1] | [3] | [4] | [5] | [6] | [10] | [12] | [13] | [18]
active: [7] 54.5 µM

O=[N+]([O-])c1ccc(F)c([N+](=O)[O-])c1
active: [5] 17.5 µM | [7] 49 µM
inactive: [1] | [2] | [3] | [4] | [8] | [9] | [10] | [12] | [13] | [18]

CC(C)=CCOc1c2occc2cc2ccc(=O)oc12
not listed: [8] | [15] | [19]
inactive: all other assays above

CCCCCCCCCC(=O)O[C@H]1CC[C@H]2[C@@H]3CCC4=CC(=O)CC[C@@H]4[C@H]3CC[C@]12C
inactive: [2] | [3] | [4] | [5] | [7] | [8] | [9] | [12] | [13]

From PubChem BioAssay (Tox21)
